# Sampled rows, rich in hits. Any-hit rate of the full collection: about 22%.
# CYP2C19 activ = cytochrome P450 2C19 (human) activation; 96,000 tested, under 10 active; AID 1025; activation factor at 5 µM; P33261; recombinant CYP2C19, luciferin-H EGE luminescence; stronger effect = higher value; 0 = fully inhibited enzyme, 1 = untreated enzyme;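 active = activation factor of at least 2 at 5 µM in the primary screen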
# CYP2C19 inh = human CYP2C19 inhibition; P33261; CYP2C19 Supersomes, luciferin-H EGE luminescence, 30 min; inhibition, % at 5 µM; 21% of 96,000 active;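 active = CYP2C19 inhibition above a set limit at 5 µM in the primary screen, cut at about 50% in these data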
# CYP2C9 inhib = human CYP2C9 inhibition; P11712; CYP2C9 Supersomes, luciferin-H conversion, luminescence; inhibition, % at 5 µM; 20% of 96,000 active; AID 777;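 active = blocking of liver enzyme CYP2C9 beyond about 50% at 5 µM, limit read from the data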
# Target sequence (P11712 whole entry, looked up): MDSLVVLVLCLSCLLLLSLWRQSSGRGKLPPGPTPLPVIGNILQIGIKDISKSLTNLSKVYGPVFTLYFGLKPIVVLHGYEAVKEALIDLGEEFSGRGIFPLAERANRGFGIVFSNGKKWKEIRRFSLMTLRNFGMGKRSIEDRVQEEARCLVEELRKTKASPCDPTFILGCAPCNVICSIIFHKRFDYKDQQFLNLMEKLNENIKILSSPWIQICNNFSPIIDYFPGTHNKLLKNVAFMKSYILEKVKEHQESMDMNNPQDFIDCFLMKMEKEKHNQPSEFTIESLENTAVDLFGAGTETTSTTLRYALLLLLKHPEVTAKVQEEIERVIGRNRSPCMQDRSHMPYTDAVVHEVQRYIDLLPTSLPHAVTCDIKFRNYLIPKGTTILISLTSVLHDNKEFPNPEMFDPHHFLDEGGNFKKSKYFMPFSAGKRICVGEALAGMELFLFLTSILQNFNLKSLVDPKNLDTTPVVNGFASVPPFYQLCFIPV
# CYP2C9 activ = increases human cytochrome P450 2C9 activity; recombinant CYP2C9, luciferin-H conversion, luminescence; stronger effect = higher value; factor 1 = untreated enzyme, 0 = blocked; activation factor at 5 µM; 1.4% of 96,000 active; AID 1024;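 active = activation factor of 2 or more for CYP2C9 at a 5 µM dose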
# Measles CPE = protection of cells from measles virus; 1.5% of 140,000 active; protection (pct of control), % at 4 µM; AID 841; Measles virus-infected cells, CPE protection, absorbance; in the data active = protection mostly above about 24%, no sharp cut-off; inactive = mostly below about 26%
# Hits are given with their value; . = inactive; / = no result shown.
SMILES,CYP2C19 activ,CYP2C19 inh,CYP2C9 inhib,CYP2C9 activ,Measles CPE
CCOc1ccccc1N1CCN(C(=O)C2c3ccccc3Oc3ccccc32)CC1,.,78,85,.,.
COc1ccccc1-c1cc(C(=O)N/N=C\c2cnn(C)c2C)c2ccccc2n1,/,/,/,/,.
C/C=C/c1ccc(OCCn2cncn2)c(OC)c1,.,64.9,.,.,.
Cc1cccc(C(=O)NC2CCN(C(=O)N3CCOCC3)CC2)c1,.,.,.,.,.
CN(CCCn1c(=S)[nH]c2ncccc2c1=O)Cc1ccccc1,.,.,.,.,.
CCCCCCNS(=O)(=O)c1ccc(Cl)s1,.,98,86,.,.
COC(=O)c1ccc(NC(=O)C(=O)N2CCN(C(=S)Nc3ccc(C)cc3)CC2)cc1,/,/,/,/,.
Cn1cc(Cl)c(C(=O)NNC(=S)NC2CCCCC2)n1,/,/,/,/,.
COc1cc(-c2nnc(SCC(=O)N(Cc3ccccc3)C(C)(C)C)o2)cc(OC)c1OC,.,85,.,.,.
CCN(CC)C1=N/C(=C\c2ccc(OC)cc2)C(=O)N1c1ccccc1,/,/,/,/,68.9
CCOC(=O)N1CCN(c2c(F)cc3[nH]c(=S)[nH]c3c2Br)CC1,.,.,70,.,.
CC(=O)N1CCCc2cc(S(=O)(=O)N(C)CCC#N)ccc21,.,.,.,.,.
Cc1c(C(=O)Nn2cnnc2)oc2ccccc12,.,74.3,.,.,.
N#Cc1cc2cc3c(cc2nc1N1CCOCC1)OCO3,.,54.7,.,.,.
CCc1ccccc1NC(=O)Cn1nc(C(F)(F)F)c2c1CCC2,/,/,/,/,.
COc1ccc(OCCSc2nc3ccccc3n2CC(=O)O)cc1,.,.,.,.,.
COc1ccc(S(=O)(=O)N2CCOCC2)cc1Cl,.,58.9,.,3.3,.
CC(NC(=O)/C=C/c1cnc2ccccc2n1)C12CC3CC(CC(C3)C1)C2 (configuration not stated),/,/,/,/,.
Clc1ccc(Cn2cccc2C2=NCCO2)cc1,.,67,.,.,.
COCCN(CCOC)c1nc(S(=O)(=O)c2ccc(C)cc2)c(Cl)s1,.,81.2,55.8,.,28.3
CCOc1ccc(NC2=NC(C(=O)NCc3ccccc3)CC(=O)N2)cc1 (configuration not stated),.,62.0,.,.,.
CCOc1ccc(CN(CCC#N)C(=S)NC(=O)c2ccccc2)cc1,/,/,/,/,.
COc1ccccc1NC(=O)C(=O)N/N=C(\C)CC(=O)Nc1ccc(OCc2ccccc2)cc1,.,.,.,.,.
COc1ccc(C(=O)N2CCN=C2SCc2cccnc2)c(OC)c1,.,88,62,.,.
c1ccc(Oc2cccc(CN3CCOCC3)c2)cc1,.,77,.,.,.
SMILES,CYP2C19 activ,CYP2C19 inh,CYP2C9 inhib,CYP2C9 activ,Measles CPE
COC(=O)CSc1nc(-c2ccccc2)cc(-c2ccco2)c1C#N,.,.,89.3,.,.
COC(=O)c1cccc(S(=O)(=O)N2CCOCC2)c1,.,.,.,.,.
Cc1ccc(SCC(=O)c2c(C)[nH]c3ccccc23)cc1,/,/,/,/,41
COc1ccc(Cc2nc(-c3ccc(-n4cccc4)cc3)no2)cc1OC,.,.,.,.,.
Cc1ccccc1NCCNc1ccccc1C,.,83,.,.,.
COc1ccccc1C(=O)Nc1cc2cc(Cl)ccc2oc1=O,.,.,.,.,.
O=C(CCS(=O)(=O)c1ccc(Br)cc1)Nc1cc(F)ccc1F,/,/,/,/,.
CCOc1cc(S(=O)(=O)N2CCCCC2)ccc1F,.,.,.,.,.
O=c1oc2ccccc2c(Nc2cccc3ccccc23)c1[N+](=O)[O-],.,91,62,.,.
Cc1noc(C)c1C(=O)OCC(=O)c1c[nH]c2ccccc12,.,90.8,88.0,.,.
O=C(NC1CCCCC1)C(c1ccccc1)N1CCC2(CC1)OCCO2 (configuration not stated),.,.,.,.,.
CCN(Cc1nc2ccccc2c(=O)[nH]1)Cc1nc2cc(OC)c(OC)cc2c(=O)[nH]1,.,.,.,.,.
O=C(CN(Cc1ccccc1F)C(=O)c1ccco1)NCc1ccc(F)cc1,.,.,.,.,.
CCCCC(c1nnnn1CCOC)N1CCN(c2cccc(OC)c2)CC1 (configuration not stated),.,70,54,.,.
COc1ccccc1-c1cc(C2CC2)nc(N)c1C#N,.,80.5,.,.,.
COc1ccccc1C(=O)NCC(=O)OC(C)C(=O)NC(=O)NC1CCCCC1 (configuration not stated),.,.,.,.,.
COCCn1nnnc1C1(N(Cc2cc3cc(C)ccc3[nH]c2=O)CC2CCCO2)CCN(C)CC1 (configuration not stated),.,.,.,.,/
Cc1ccccc1NC(=S)N(C)Cc1cn(C)c2ccccc12,/,/,/,/,.
CC(C)Cn1c(-c2csc3ccccc23)n[nH]c1=S,.,78,.,.,/
CC1CCC/C(=N\NC(=S)NCc2ccccc2)C1 (configuration not stated),.,82.0,85.2,.,.
CCCCC(=O)c1ccc(O)cc1O,/,/,/,/,.
C=CCc1cccc(C2Nc3ccccc3C(=O)N2O)c1O (configuration not stated),.,.,.,.,.
O=C(COc1cccc2ccccc12)N1CCN(c2ccccn2)CC1,.,95,.,2.3,.
Cc1ccc(OCc2nc(-c3ccccn3)no2)c(Br)c1,.,83.5,.,.,.
Cc1nnc(C)c2c(C)n(C(c3ccccc3)c3ccccc3)c(C)c12,.,.,56,.,.
O=C1COc2ccc(C(=O)CSc3nnc(-c4cccs4)n3Cc3ccccc3)cc2N1,.,52,63,.,.
COc1ccc(C)cc1S(=O)(=O)N(CC(=O)N1CCOCC1)Cc1ccccc1,.,66.1,.,.,.
Cc1cc(-c2n[nH]c(=S)n2/N=C/c2cc([N+](=O)[O-])ccc2Cl)n[nH]1,/,/,/,/,.
CC(C)NS(=O)(=O)c1ccc(NC(=O)NC2CCCCC2)cc1,/,/,/,/,.
COc1ccc(-c2c(C)oc3c(CN4CCCCC4C)c(O)ccc3c2=O)cc1OC (configuration not stated),.,.,.,.,.

# High-throughput results as filed in PubChem.
